Source: ChEMBL document CHEMBL4513216, “Probing the Open Global Health Chemical Diversity Library for Multistage-Active Starting Points for Next-Generation Antimalarials” (ACS Infect Dis, 2020)
Out of some 68,000 compounds screened, about 2,700 (4%) showed an effect of 50% or more. Only a selection was taken, and strong results are over-represented in it overall.

system: Plasmodium berghei; test: Screen against P. berghei liver stage (PbLuc), transformed with Luciferase, at 2uM; format: functional, HepG2; conditions: tested at 2 uM

Structure (SMILES)	INHIBITION
CN1CC(=O)N(c2ccccc2)CC12CCN(CCO)C2 (stereo unspecified)	65.73%
COc1cccc2ccc(CN3CCN(c4ncccn4)CC3)nc12	38.8%
O=C(CN1C[C@@H]2CC[C@H]1CN(Cc1ccccn1)C2)Nc1ccccc1	-16.18%
CC1(C)CC(C(=O)N2CCC3(CCC(=O)N(C4CC4)C3)CC2)CCO1 (stereo unspecified)	-29.52%
COC(=O)NCC(=O)N1CCC(Oc2cccc(C)c2)CC1	-31.79%
COc1nn(C)c2c1CCCN(S(=O)(=O)c1cccc(C)c1)C2	23.43%
Cc1cc(C)n(CC2CCN(CC(O)COc3ccccc3)CC2)n1 (stereo unspecified)	-1.96%
CN1CC(C(=O)NCc2cccnc2OCC(F)(F)F)CC1=O (stereo unspecified)	9.21%
Cc1nnc([C@@H]2C[C@H]3CN(C4CCC4)C[C@H]3O2)[nH]1	4.07%
c1ccc(-c2nccc(N3CCc4c(ncn4C4CC4)C3)n2)cc1	24.51%
CN(C(=O)CCc1ccncc1)C1CCCN(CCc2ccccc2)C1 (stereo unspecified)	42.17%
CCCc1cc(NCCN2CCNC2=O)n2nccc2n1	68.39%
O=C(NCCCNc1ccccn1)NCC1CCS(=O)(=O)C1 (stereo unspecified)	41.93%
O=C(c1ccc(F)c(Br)c1)N1CCCN2CCCC2C1 (stereo unspecified)	-4.48%
COc1cccc(CC2CN(C3CCN(C(C)=O)CC3)CCO2)c1 (stereo unspecified)	17.75%
COc1c(CNCCNC(=O)c2ccccc2F)c(C)nn1C	67.69%
Cc1nc(NC(=O)CNC(=O)c2c(F)cccc2Cl)n[nH]1	9.5%
CN(C)C(=O)CN(C)C(=O)c1cnc(Cc2ccc(F)cc2)s1	52.08%
Fc1cccc(-c2nc(CN3CCOC(Cn4cncn4)C3)co2)c1 (stereo unspecified)	16.51%
Cc1nc(CN(C)C2CCCN(c3cccnn3)C2)no1 (stereo unspecified)	51.21%
CC(=O)N1CC[C@H](c2nnc(Cc3c[nH]c4ccccc34)o2)C1	26.01%
COc1ccc2c(c1)C1(CCNCC1)CC2NC1CC1 (stereo unspecified)	0%

Structure (SMILES)	INHIBITION
COc1cccc(C(O)CN2CCN(C(=O)c3ccsc3)CC2)c1 (stereo unspecified)	38.49%
O=C(CN1CCCC1c1nc2cc(F)ccc2[nH]1)NCc1ccccn1 (stereo unspecified)	57.75%
CCc1nc(CN(C)C2CCN(CCn3cccn3)C2)no1 (stereo unspecified)	51.94%
C[C@H]1CN(C(=O)c2cscn2)C[C@@]12CCN(c1ccsc1)C2=O	55.8%
CCc1nc(CN2CCCN(c3ncnc4ccccc34)CC2)no1	-50.34%
COCCOCCCNC(=O)c1cc(Cl)cc2cccnc12	-18.52%
CCOC(=O)c1coc(N2CCN(Cc3ccc(C)cc3)C(=O)C2)n1	33.9%
C=C(C)COc1cccc(C(=O)N(CC)Cc2nc(COC)no2)c1	-18.57%
CC1(C)CC(N(Cc2cccnc2)Cc2cccc(F)c2)CC(C)(C)N1	-4.26%
COc1ncc(CN2C[C@@H]3CC[C@@](O)(c4ccc(C)cn4)[C@@H]3C2)cn1	-2.21%
O=C(O)c1cc2n(n1)CCCN(C(=O)CCc1c[nH]c3ccccc13)C2	6.72%
Cc1ccc(-c2cc(N)c(=O)n(C(C)C(=O)NCC3CCCCC3)n2)s1 (stereo unspecified)	-1.07%
O=C(CC1CCN(c2cccnn2)CC1)NCCO	68.96%
COC(=O)c1ccc(C2SC(C)=Nc3c2c(=O)[nH]n3C2CCCC2)cc1 (stereo unspecified)	-3.18%
CCOC(=O)CNC(=O)NCc1cc(C)n(-c2ccccc2OC)c1C	7.91%
N[C@H]1CN(Cc2cnc(N3CCCC3)nc2)C[C@@H]1C1CC1	22.18%
CN1CCCC(c2cccc(-c3cccc(Cl)c3)n2)C1 (stereo unspecified)	51.5%
c1ccc(Oc2cccc(OC34CCCN(CC3)C4)c2)cc1 (stereo unspecified)	43.72%
CC(=O)N1CCC(c2nccnc2-c2ccc(C(=O)O)cc2)CC1	51.57%
CCCNC(c1ccc(F)cc1)c1cccnc1 (stereo unspecified)	26.18%
Fc1ccc2[nH]c(C3CCCN3CCc3ccccn3)nc2c1 (stereo unspecified)	-55.56%
CCc1nc(CC(=O)N2CCC(C(=O)N(CC)CC)CC2)cs1	-6.37%

Structure (SMILES)	INHIBITION
CN(Cc1ccc([S+](C)[O-])cc1)c1ccc(Cl)cn1 (stereo unspecified)	45.82%
Cc1nc(C)n(CC2CCCCN2CC(=O)Nc2ccncc2)n1 (stereo unspecified)	51.21%
Cn1cc(C2COC3(CCN(C(=O)Cn4cccn4)CC3)C2)cn1 (stereo unspecified)	12.36%
CC(Nc1ncnc2c1CCNC2)c1ccc2c(c1)CCCC2 (stereo unspecified)	48.21%
CC(C)c1nn(C)c(N(C)C)c1CNCc1cccc(CN(C)C)c1	-36.7%
CNC(=O)CCNC(=O)c1ccccc1N1CCOCC1	-23.9%
Cc1nc(C2CCCN2CC(=O)NCCOc2ccc(F)cc2)no1 (stereo unspecified)	20.57%
CN(C)S(=O)(=O)N1CCC2(COCc3cnc(-c4cccnc4)nc32)C1 (stereo unspecified)	19.51%
C=C(C)COc1cccc(CN(C)C(C)c2ccncn2)c1 (stereo unspecified)	53.17%
COc1cccc(C(=O)N(C)C(C)c2c(C)n[nH]c2C)c1OC (stereo unspecified)	50.63%
COCCNC(=O)C1(Cc2ccccc2-c2ccncc2)CCOCC1	52.82%
CCNc1nc(C)c(C(=O)N2CCC(C(O)Cc3ccccc3)CC2)s1 (stereo unspecified)	15.73%
Cn1ccnc1CN1CCc2ncnc(N3CCCC(C#N)C3)c2CC1 (stereo unspecified)	23.64%
COc1cccc(-c2noc3c2CN(c2nc(C)ncc2C)CC3)c1	36.28%
COc1cc(CNc2cc(N3CCCC3CO)ncn2)ccn1 (stereo unspecified)	21.39%
O=C(c1ccc(-n2cnnn2)cc1)N1CCCC(n2ccnc2)C1 (stereo unspecified)	43.79%
CCCc1cc(CNC2CCN(c3cc(C(C)C)nc(C)n3)CC2)on1	-8.34%
Cc1ccccc1OC1CCN(CC(=O)Nc2ccn(C)n2)CC1	9.02%
c1cncc(C2CC3(CCN(c4cnccn4)CC3)c3ccccc32)c1 (stereo unspecified)	-8.91%
Cc1cc(CN2CCCC2c2noc(C)n2)no1 (stereo unspecified)	-52.52%
Cc1ccc(CN2CCN(Cc3ccc(N(C)C)nc3)CC2=O)cc1C	61.3%
O=C1NC[C@@]2(C(=O)O)CN(Cc3cccc(CN4CCOCC4)c3)C[C@@H]12	34.46%

Structure (SMILES)	INHIBITION
O=C(NCc1nnc2n1CCC2)N1CCc2sccc2C1	15.67%
CCOc1ccc2[nH]c3c(N(C)CC4OCCO4)ncnc3c2c1	38.64%
Cc1cnn(CC2CN(CCCc3nc4ccccc4o3)CCO2)c1 (stereo unspecified)	5.14%
CCOc1ncccc1C(=O)N1CCCCC1c1nccs1 (stereo unspecified)	67.59%
CN(C)Cc1ccc(C2CCCCN2C(=O)c2ncccc2O)cc1 (stereo unspecified)	56.16%
N#CCCN(Cc1ccco1)C(=O)c1ccc(OCC2CC2)cc1	-5.51%
COC(=O)c1cccc2nc([C@H]3CCN(Cc4ccccc4)C3)oc12	1.29%
CCCS(=O)(=O)N1CCOC2(CCCN(c3ccccn3)C2)C1 (stereo unspecified)	2.39%
CCc1nnc(NC(=O)c2ccc(C3CCCN3CC(C)C)s2)s1 (stereo unspecified)	52.98%
Cn1ccnc1-c1cn(CCCc2csc(N)n2)nn1	-21.39%
Cn1cc(N2CC3(COCCN(Cc4nccs4)C3)OCC2=O)cn1 (stereo unspecified)	6.8%
Cc1ccc(C(=O)N2CCc3ccc(=O)n(CCN(C)C)c3CC2)o1	5.77%
Cc1cc(NCc2ccco2)nc2[nH]nc(N)c12	-0.89%
Cc1cc(C)c2[nH]c(C(=O)NCCN3CCNC3=O)c(C)c2c1	8.76%
Cc1cnn(CC2CN(Cc3nc(C)no3)CCO2)c1 (stereo unspecified)	-35.62%
O=C(C1CCC2(CCN(c3nncs3)CC2)CO1)N1CCCC1 (stereo unspecified)	-38.48%
CC(C)NC(=O)Nc1ccc(CNCc2cccc(C#N)c2)cc1	-68.26%
Cc1cc(C)cc(C(=O)N2CCCN(CC(N)=O)CC2)c1	16.13%
CC(C)OCCN1CCC(C(=O)c2cc(F)ccc2F)CC1	50.76%
CCCSCC(=O)N1C[C@@H]2CC[C@H]1CN(Cc1cccnc1)C2	16.1%
Cc1ccc(CN2CCC3(CCC3NS(=O)(=O)c3ccccc3)CC2)o1 (stereo unspecified)	11.18%
CCNCc1ccc(OCc2ccc3c(c2)OCCO3)cc1	12.94%

Structure (SMILES)	INHIBITION
O=C(NCCc1ccc(Cl)s1)N1CCS(=O)(=O)CC1	-13.46%
CCNC(=O)C1CCN(c2nc(-c3ccco3)nc3c2CCNCC3)C1 (stereo unspecified)	40.47%
CC(C)Oc1ncc(C(=O)N2CCCC(C(=O)O)C2)cc1Cl (stereo unspecified)	0.51%
Cc1ccc(CC(=O)Nc2cc(C(C)C)n[nH]2)cn1	29.54%
Cc1noc(Cl)c1CCC(=O)N1CCN(Cc2ccncc2)CC1	62.13%
CCSc1nc(N)c(NC(=O)c2ccc(C)cc2)c(=O)[nH]1	7.1%
C[C@@H](O)[C@H](NC(=O)c1csc2nc(-c3ccccc3F)cn12)C(N)=O	16.95%
COc1ccc(C(C)CCNC2CCN(c3ccccn3)CC2)cc1 (stereo unspecified)	3.2%
CCOc1ncccc1CNc1nnc(C)c(C)c1C#N	-27.71%
CC(C)N(C)Cc1ncn2c1CN(C(=O)C1CCCO1)CCC2 (stereo unspecified)	21.7%
CC(C)C(=O)N1CCC2(CC1)NC(=O)[C@H]1CN(Cc3cccnc3)C[C@H]12	37.54%
CCn1nc2c(cc1=O)CN(Cc1nc(-c3ccccn3)no1)CC2	-27.03%
Cc1cc(C(=O)N2CC[C@@]3(C[C@@H](NS(C)(=O)=O)CCO3)C2)no1	19.51%
CC(C)N1C(=O)CN(CCCO)CC1(C)C	-4.81%
CC(NC(=O)c1cc(-c2cccc(Cl)c2)no1)C(=O)N1CCCC1 (stereo unspecified)	24.29%
COCc1cn(CC2CCN(Cc3cc(C)[nH]n3)CC2)nn1	26.3%
COc1ccc(-c2csc3c2c(N)nc(=O)n3CC(N)=O)cc1	23.16%
COc1ccccc1CN1CCC(c2nn(CCN)c3nccnc23)C1 (stereo unspecified)	-6.04%
